Laboratory results from PubChem BioAssay AID1159580 (chemical genetic matrix, 2015).
The campaign covered roughly 5,500 compounds. About 2,000 (36%) were called active. Another 18% or so got no clear call; they are omitted. No stated cut-off is given here; in the data, active means normalized growth mostly below about 0.91 (no sharp cut-off); inconclusive means no clear call, values can overlap the other calls; inactive means mostly above about 0.92. The list shows a part of the results.

Test: chemical genetic growth profiling, strain panel (AID 1159580);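 further: tested at 20 µM; growth read once vehicle control cultures reached saturation at 30 °C; 1 = growth at the plate median or of vehicle wells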
Settings: S. cerevisiae deletion strains, growth OD
[1] = locus YAL040C, strain CLN3, stronger effect = lower value
[2] = locus YCL061C, strain MRC1 (second series), stronger effect = lower value
[3] = locus YDR363W, strain ESC2, stronger effect = lower value
[4] = locus YER002W, strain NOP16, stronger effect = lower value
[5] = locus YGR078C, strain PAC10, stronger effect = lower value
[6] = locus YMR307W, strain GAS1, stronger effect = lower value
[7] = locus YNL128W, strain TEP1, stronger effect = lower value
[8] = locus YNL153C, strain GIM3, stronger effect = lower value
[9] = locus YNL175C, strain NOP13, stronger effect = lower value
[10] = locus YNL197C, strain WHI3, stronger effect = lower value
[11] = locus YNL224C, strain SQS1, stronger effect = lower value
[12] = locus YOR083W, strain WHI5 (second series), stronger effect = lower value
[13] = locus YPL241C, strain CIN2, stronger effect = lower value

Measured: normalized growth

O=C1CN2Cc3c(ccc(Cl)c3Cl)N=C2N1
inactive: locus YAL021C, strain ccr4, stronger effect = lower value 0.988 | locus YAL026C, strain drs2, stronger effect = lower value 0.976 | locus YAL030W, strain snc1, stronger effect = lower value 0.987 | locus YBL061C, strain skt5, stronger effect = lower value 1 | locus YBR009C, strain hhf1, stronger effect = lower value 0.966 | locus YBR023C, strain chs3, stronger effect = lower value 0.983 | locus YBR171W, strain sec66, stronger effect = lower value 0.967 | locus YBR231C, strain swc5, stronger effect = lower value 0.982 | locus YBR279W, strain paf1, stronger effect = lower value 0.978 | locus YCL011C, strain gbp2, stronger effect = lower value 0.975 | locus YCL016C, strain dcc1, stronger effect = lower value 0.978 | locus YCL061C, strain MRC1, stronger effect = lower value 0.984 | locus YCL069W, strain vba3, stronger effect = lower value 0.986 | locus YCR088W, strain abp1, stronger effect = lower value 1.03 | locus YDL005C, strain med2, stronger effect = lower value 0.96 | locus YDL040C, strain nat1, stronger effect = lower value 0.986 | locus YDR001C, strain nth1, stronger effect = lower value 1.05 | locus YDR069C, strain doa4, stronger effect = lower value 0.972 | locus YDR137W, strain rgp1, stronger effect = lower value 0.962 | locus YDR159W, strain sac3, stronger effect = lower value 0.965 | locus YDR195W, strain ref2 0.961 | locus YDR297W, strain sur2, stronger effect = lower value 0.97 | locus YDR334W, strain swr1, stronger effect = lower value 0.99 | locus YDR335W, strain msn5, stronger effect = lower value 1.01 | locus YDR392W, strain spt3, stronger effect = lower value 0.952 | locus YEL003W, strain gim4, stronger effect = lower value 0.98 | locus YEL061C, strain CIN8 (second series), stronger effect = lower value 1.04 | locus YER015W, strain faa2, stronger effect = lower value 1.03 | locus YER016W, strain bim1, stronger effect = lower value 0.979 | locus YER155C, strain BEM2 (second series), stronger effect = lower value 1.02 | locus YFR010W, strain ubp6, stronger effect = lower value 1.02 | locus YGL167C, strain pmr1, stronger effect = lower value 0.968 | locus YGL173C, strain kem1, stronger effect = lower value 0.972 | locus YGL227W, strain vid30, stronger effect = lower value 0.969 | locus YGL240W, strain doc1, stronger effect = lower value 0.97 | locus YGL253W, strain hxk2, stronger effect = lower value 0.987 | locus YHR013C, strain ard1, stronger effect = lower value 0.956 | locus YHR027C, strain rpn1, stronger effect = lower value 0.996 | locus YHR030C, strain SLT2, stronger effect = lower value 0.984 | locus YHR079C, strain IRE1, stronger effect = lower value 0.996 | locus YHR142W, strain chs7, stronger effect = lower value 1.04 | locus YJL092W, strain hpr5, stronger effect = lower value 0.983 | locus YJL095W, strain BCK1 (second series), stronger effect = lower value 0.982 | locus YJL095W, strain BCK1, stronger effect = lower value 0.973 | locus YJL115W, strain asf1, stronger effect = lower value 1.08 | locus YJL129C, strain trk1, stronger effect = lower value 0.978 | locus YJL154C, strain vps35, stronger effect = lower value 0.976 | locus YJL164C, strain tpk1, stronger effect = lower value 0.999 | locus YJL166W, strain qcr8, stronger effect = lower value 0.993 | locus YJL187C, strain SWE1, stronger effect = lower value 0.977 | locus YJR066W, strain TOR1, stronger effect = lower value 0.929 | locus YKL160W, strain elf1, stronger effect = lower value 0.996 | locus YKR026C, strain gcn3, stronger effect = lower value 0.97 | locus YKR091W, strain srl3, stronger effect = lower value 0.987 | locus YLL001W, strain dnm1, stronger effect = lower value 0.956 | locus YLL026W, stronger effect = lower value 0.975 | locus YLL041C, strain sdh2, stronger effect = lower value 0.975 | locus YLR027C, strain aat2, stronger effect = lower value 0.991 | locus YLR113W, strain HOG1, stronger effect = lower value 1.01 | locus YLR221C, strain rsa3, stronger effect = lower value 1 | locus YLR258W, strain gsy2, stronger effect = lower value 0.979 | locus YLR262C, strain YPT6 (second series), stronger effect = lower value 0.985 | locus YLR320W, strain mms22, stronger effect = lower value 1.01 | locus YLR357W, strain rsc2, stronger effect = lower value 0.925 | locus YLR370C, strain arc18, stronger effect = lower value 0.97 | locus YLR384C, strain iki3, stronger effect = lower value 1.02 | locus YML120C, strain ndi1, stronger effect = lower value 0.996 | locus YMR058W, strain fet3, stronger effect = lower value 0.978 | locus YMR125W, strain sto1, stronger effect = lower value 0.92 | locus YMR129W, stronger effect = lower value 0.964 | locus YMR205C, strain PFK2, stronger effect = lower value 0.949 | locus YMR231W, strain pep5, stronger effect = lower value 0.968 | locus YNL071W, strain lat1, stronger effect = lower value 0.985 | locus YNL183C, strain NPR1, stronger effect = lower value 0.941 | locus YNL209W, strain ssb2, stronger effect = lower value 0.987 | locus YNL248C, strain rpa49, stronger effect = lower value 0.997 | locus YNL322C, strain KRE1 (second series), stronger effect = lower value 0.985 | locus YNR049C, strain mso1, stronger effect = lower value 1.02 | locus YOR001W, strain rrp6, stronger effect = lower value 0.996 | locus YOR070C, strain gyp1, stronger effect = lower value 1.03 | locus YOR080W, strain dia2, stronger effect = lower value 0.963 | locus YOR083W, strain WHI5, stronger effect = lower value 0.999 | locus YOR106W, strain vam3, stronger effect = lower value 0.991 | locus YOR231W, strain MKK1, stronger effect = lower value 0.989 | locus YOR265W, strain rbl2, stronger effect = lower value 0.988 | locus YOR270C, strain vph1, stronger effect = lower value 0.957 | locus YOR290C, strain snf2, stronger effect = lower value 0.957 | locus YPL051W, strain arl3, stronger effect = lower value 1 | locus YPL078C, strain atp4, stronger effect = lower value 0.995 | locus YPL106C, strain sse1, stronger effect = lower value 0.958 | locus YPL240C, strain hsp82, stronger effect = lower value 0.97 | locus YPL256C, strain CLN2, stronger effect = lower value 1.01
active: locus YEL037C, strain rad23, stronger effect = lower value 1.09 [resistant] | locus YER111C, strain swi4, stronger effect = lower value 1.1 [resistant] | locus YLR342W, strain FKS1, stronger effect = lower value 1.11 [resistant]

C[C@@H]1C(=O)NC2=Nc3cccc(Cl)c3CN21
inactive: locus YAL013W, strain DEP1, stronger effect = lower value 0.983 | [1] 1 | [2] 1 | locus YDR150W, strain NUM1, stronger effect = lower value 1.01 | [3] 1 | [4] 1 | [5] 1 | locus YGR229C, strain SMI1, stronger effect = lower value 1 | [6] 1 | [7] 1.01 | [8] 0.982 | [9] 0.992 | [10] 1 | [11] 1 | locus YNL322C, strain KRE1, stronger effect = lower value 0.997 | [12] 1.01 | locus YPL055C, strain LGE1, stronger effect = lower value 1.02 | [13] 1

CN1CC(O)C(O)C(O)C1CO (stereo unspecified)
inactive: [1] 1 | [2] 1 | [3] 0.997 | [4] 1.01 | [5] 1.01 | [6] 0.998 | [7] 0.975 | [8] 1.01 | [9] 0.992 | [10] 1 | [11] 0.992 | [12] 1 | [13] 1.01
